# According to PubChem BioAssay (NCATS):
# Records with an inconclusive call do not appear. The source made the active and inactive calls. Calls come from the whole dose curve; as a rule, active = well fitted curve in the direction sought with a large enough effect; inconclusive = small, poorly fitted or top-dose-only effect, or another doubt; inactive = no such curve, though single readings can be large; an effect the other way counts as inactive or inconclusive.
# Tests used:
# MKL-1 = test: qHTS assay to identify novel small-molecules to repurpose for Merkel cell carcinoma treatment (AID 1296009); details: MCC and control cell lines, CellTiter-Glo viability, 72 h; series mostly up to 46 µM; note: nearly all actives have a fitted effect of over 60% in size
# In short: (§1)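 qHTS format: cells treated with library compounds in DMSO across 8 (NPC) or 11 (MIPE) concentrations. Readout after 72 hr at 37 degree celsius was CellTiter-Glo luminescence.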
# MKL-2 = test: as above; details: MCC and control cell lines, CellTiter-Glo viability, 72 h; series mostly up to 46 µM
# In short: as §1
# WaGa = test: as above; details: MCC and control cell lines, CellTiter-Glo viability, 72 h; series mostly up to 46 µM
# In short: as §1
# UISO = test: as above; details: MCC and control cell lines, CellTiter-Glo viability, 72 h; series mostly up to 46 µM
# In short: as §1
# C33A = test: Primary qHTS to identify gynecologic anti-cancer compounds using libraries of approved drugs and bioactive compounds (AID 1345084); details: Gynecologic cancer cell panel viability, ATPlite luminescence, 48 h; series mostly up to 57.5 µM; note: nearly all actives have a fitted effect of over 55% in size
# In short: (§2)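 Cells, 1,000 per well, were allowed to settle for 16 h at 37 C before compound addition. Five concentrations were tested for 48 h, and viability was read by ATPlite luminescence after 15 min at room temperature.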
# CASKI = test: as above; details: Gynecologic cancer cell panel viability, ATPlite luminescence, 48 h; series mostly up to 57.5 µM
# In short: as §2
# Es-2 = test: as above; details: Gynecologic cancer cell panel viability, ATPlite luminescence, 48 h; series mostly up to 57.5 µM
# In short: as §2
# HeLa = test: as above; details: Gynecologic cancer cell panel viability, ATPlite luminescence, 48 h; series mostly up to 57.5 µM
# In short: as §2
# Potency is the fitted concentration of half-maximal effect.
structure (smiles),measurement,setting,value
CN(C)c1ccc(C(=O)NCCCCCCC(=O)NO)cc1,Potency,MKL-1,1.66 µM (active)
same,Potency,MKL-2,0.743 µM (active)
same,Potency,WaGa,0.662 µM (active)
COc1ccc(Nc2cc(-c3cnc(N)nc3)nc(N3CCOCC3)n2)cn1,Potency,MKL-1,inactive
same,Potency,UISO,4.18 µM (active)
C#C[C@]1(O)CC[C@@H]2[C@@H]3CCc4cc(O)ccc4[C@H]3CC[C@@]21C,Potency,MKL-1,inactive
same,Potency,WaGa,inactive
CCN(CC)Cc1ccc2cc(COC(=O)Nc3ccc(C(=O)NO)cc3)ccc2c1,Potency,MKL-1,1.87 µM (active)
same,Potency,MKL-2,0.59 µM (active)
same,Potency,UISO,3.72 µM (active)
same,Potency,WaGa,0.526 µM (active)
same,Potency,C33A,3.55 µM (active)
same,Potency,CASKI,6.31 µM (active)
same,Potency,Es-2,6.31 µM (active)
same,Potency,HeLa,6.31 µM (active)
C=CC(=O)Nc1ccc2ncnc(Nc3ccc(OCc4cccc(F)c4)c(Cl)c3)c2c1,Potency,MKL-1,0.118 µM (active)
same,Potency,WaGa,0.0332 µM (active)
same,Potency,CASKI,14.1 µM (active)
same,Potency,Es-2,inactive
same,Potency,HeLa,inactive
C=C1C(=O)O[C@H]2[C@@H]1CCC(C)=CCC[C@@]1(C)O[C@@H]21,Potency,MKL-1,7.43 µM (active)
same,Potency,MKL-2,1.87 µM (active)
same,Potency,UISO,14.8 µM (active)
same,Potency,WaGa,7.43 µM (active)
COc1cc(C(=O)NC2CCN(C)CC2)ccc1Nc1ncc2c(n1)N(C1CCCC1)CCC(=O)N2C(C)C,Potency,MKL-1,2.35 µM (active)
same,Potency,WaGa,1.87 µM (active)
C[C@H](NC(=O)C(C#N)=Cc1cccc(Br)n1)c1ccccc1,Potency,MKL-1,inactive
same,Potency,WaGa,inactive
Cc1cnc(Nc2ccc(N3CCN(C)CC3)cc2)nc1Nc1cccc(S(=O)(=O)NC(C)(C)C)c1,Potency,MKL-1,10.5 µM (active)
same,Potency,MKL-2,10.5 µM (active)
same,Potency,WaGa,11.8 µM (active)
CCOC(=O)N1CCN([N+]([O-])=NOc2ccc([N+](=O)[O-])cc2[N+](=O)[O-])CC1,Potency,MKL-1,10.5 µM (active)
same,Potency,MKL-2,6.62 µM (active)
same,Potency,WaGa,11.8 µM (active)
COC[C@H](NC(=O)c1cnc(C)s1)C(=O)N[C@@H](COC)C(=O)N[C@@H](Cc1ccccc1)C(=O)[C@@]1(C)CO1,Potency,MKL-1,0.418 µM (active)
same,Potency,UISO,0.235 µM (active)
same,Potency,WaGa,0.118 µM (active)
Cn1cc(-c2ccc3ncc(Cc4ccc5ncccc5c4)n3n2)cn1,Potency,MKL-1,inactive
same,Potency,MKL-2,inactive
same,Potency,UISO,inactive
same,Potency,WaGa,inactive
Cn1cc(C2=C(c3c4n(c5ccccc35)CCC(CN)C4)C(=O)NC2=O)c2ccccc21 (stereo not drawn),Potency,MKL-1,20.9 µM (active)
same,Potency,MKL-2,20.9 µM (active)
same,Potency,WaGa,20.9 µM (active)
COc1cc2c(Nc3ccc(Cl)c(Cl)c3F)ncnc2cc1OCC1C[C@@H]2CN(C)C[C@H]2C1,Potency,MKL-1,7.43 µM (active)
same,Potency,UISO,4.18 µM (active)
same,Potency,WaGa,18.7 µM (active)
CCOC(=O)N1CCN([N+]([O-])=NOc2ccc([N+](=O)[O-])cc2C#N)CC1,Potency,MKL-1,1.66 µM (active)
same,Potency,MKL-2,1.18 µM (active)
same,Potency,WaGa,3.72 µM (active)
CCCCCCCCCCCCCCCC(=O)OC[C@@H](NC(=O)C(Cl)Cl)[C@H](O)c1ccc([N+](=O)[O-])cc1,Potency,MKL-1,inactive
same,Potency,MKL-2,inactive
same,Potency,UISO,inactive
same,Potency,WaGa,inactive
COc1cc(C)c(Sc2cnc(NC(=O)c3ccc(CNC(C)C(C)(C)C)cc3)s2)cc1C(=O)N1CCN(C(C)=O)CC1 (stereo not drawn),Potency,MKL-1,20.9 µM (active)
same,Potency,UISO,18.7 µM (active)
same,Potency,WaGa,16.6 µM (active)
Cc1[nH]c(C=C2C(=O)Nc3ccccc32)c(C)c1CCC(=O)O,Potency,MKL-1,0.372 µM (active)
same,Potency,UISO,0.469 µM (active)
same,Potency,WaGa,0.187 µM (active)
O=C(C[C@@H]1CC=CCCC(=O)O[C@H](c2ccccc2)CNC1=O)NCc1ccc(Cl)cc1,Potency,MKL-1,inactive
same,Potency,MKL-2,inactive
same,Potency,UISO,inactive
same,Potency,WaGa,inactive
OCCN1C[C@H](O)[C@@H](O)[C@H](O)[C@@H]1CO,Potency,MKL-1,inactive
same,Potency,MKL-2,inactive
same,Potency,UISO,inactive
same,Potency,WaGa,inactive
CC(C)(C)c1nc2c3cc[nH]c(=O)c3c3cc(F)ccc3c2[nH]1,Potency,MKL-1,inactive
same,Potency,MKL-2,inactive
same,Potency,WaGa,inactive
C=C1C(=CC=C2CCC[C@]3(C)[C@@H]([C@H](C)CCCC(C)(C)O)CC[C@@H]23)C[C@@H](O)C[C@@H]1O,Potency,MKL-1,16.6 µM (active)
same,Potency,MKL-2,6.62 µM (active)
same,Potency,WaGa,1.48 µM (active)
Oc1cc(-c2nc(-c3ccccc3)[nH]c2-c2ccncc2)ccc1Cl,Potency,MKL-1,inactive
same,Potency,MKL-2,inactive
same,Potency,UISO,inactive
same,Potency,C33A,inactive
same,Potency,HeLa,inactive
c1cncc(CN2CCC(n3ncc4c(N5CCOCC5)nc(-c5ccc6[nH]ccc6c5)nc43)CC2)c1,Potency,MKL-1,inactive
same,Potency,C33A,31.6 µM (active)
same,Potency,CASKI,10 µM (active)
Oc1ccc(-c2ccc(-c3cc(Nc4cccc(CNC5CC5)c4)n[nH]3)cc2)c(O)c1,Potency,MKL-1,6.62 µM (active)
same,Potency,UISO,5.26 µM (active)
Cc1cnc(Nc2ccc(CN3CCOCC3)cc2)nc1Nc1cccc(S(=O)(=O)NC(C)(C)C)c1,Potency,MKL-1,11.8 µM (active)
same,Potency,WaGa,10.5 µM (active)
same,Potency,CASKI,8.91 µM (active)
same,Potency,HeLa,1 µM (active)
